# Results reported in ChEMBL document CHEMBL3988442, “University of Dundee, Small-Polar-MMV Screening Library” (2021).
# Out of some 48,000 compounds screened, about 13,000 (27%) showed an effect of 50% or more. The list shows a part of the results.
# Tested on: Wolbachia pipientis
# Experiment: Anti-Wolbachia Cell-Based Screen
# Assay type: functional
# Parameters: scale not given: in the data most compounds retested in dose-response had high values
# Settings: 5 µM
row,Compound,Percent Effect
1,COc1ccccc1C(C)N1CCN(S(=O)(=O)N(C)C)CC1 (centres undefined),-4.471%
2,Cc1[nH]c2ccccc2c1-c1ccnc(NCCN2CCCCC2)n1,107.1%
3,CN(Cc1ccoc1)C(=O)CN1C(=O)OC(C)(C)C1=O,-7.956%
4,O=C(O)C(F)(F)F.O=C(O)C(F)(F)F.O=C(O)C(F)(F)F.c1cncc(C[C@H]2[C@H](N3CCOCC3)CCN2Cc2cccs2)c1,-5.101%
5,CCC(CO)N(Cc1ccccn1)C(=O)c1ccc(F)c(F)c1 (centres undefined),-4.122%
6,CCC[C@H]1CN(Cc2ccc(N(C)C)nc2)C[C@@H]1NS(=O)(=O)CC,9.48%
7,Cn1cccc1CNCc1nnc2n1CCCC2C(F)(F)F (centres undefined),-16.29%
8,Cc1cnc(NCc2csc(C(C)C)n2)nc1-c1cnn(C)c1,93.26%
9,Cc1cnn(CCCNC(=O)NCCS(=O)(=O)Nc2ccccc2)c1,96.15%
10,Cc1nnc(SCCC(=O)N(C)Cc2ccc(Cl)s2)[nH]1,6.778%
11,CCS(=O)(=O)N1CCC(c2nnc(CN3CCCCCC3)n2C)CC1,-3.352%
12,CC(NC(=O)NCCN1CCCCCC1=O)c1ccc(Cl)s1 (centres undefined),-4.831%
13,Cc1ccoc1C(=O)N1CCc2ncnc(-c3cnn(C)c3)c2CC1,95.42%
14,Cc1cccc(OCC(O)CN2CCC(Cn3cccn3)CC2)c1 (centres undefined),104.3%
15,Cn1nccc1CCNC(=O)[C@H]1CNC[C@H](C(=O)N2CCCC2)C1,89.07%
16,O=C(O)C(F)(F)F.O=C(O)C(F)(F)F.O=C(c1ccncc1)N1CC[C@@H]2CN(C3CCOCC3)CCO[C@@H]2C1,103.2%
17,Cc1cc(=O)c2ccccc2n1CC1CCN(C(C)C)C1 (centres undefined),-7.176%
18,CC1CCN(S(=O)(=O)N2C[C@H](c3ccccc3)[C@@H](N)C2)CC1,-3.535%
19,O=C(c1cnccn1)N1CC[C@H]2[C@H]1CCN2S(=O)(=O)C1CC1,-1.574%
20,O=C(NCCSCc1ccc(Br)s1)C1CCCN(c2cnccn2)C1 (centres undefined),1.609%
21,CCCNC(=O)c1cc(OC)c(OC)cc1N(C)S(C)(=O)=O,-23.04%
22,CCN(C)S(=O)(=O)NCC1(c2ccccc2Br)CC1,2.269%
23,O=C(c1cnccn1)N1CC[C@H]2[C@@H]1CCC(=O)N2c1cccnc1,-6.797%
24,O=C(O)Cc1cnc(-c2c(Cl)cccc2Cl)s1,122.5%
25,O=C(Nc1cc(-c2ccncc2)no1)C1CCC1,-23.1%
26,CCCSc1ccccc1NC(=O)N1CCC(N2CCSCC2)CC1,-2.644%

row,Compound,Percent Effect
1,O=C(C1CC(=O)N(c2ccccc2Br)C1)N1CCCCCC1 (centres undefined),6.985%
2,CCOCC(=O)N1C[C@@H]2CC[C@H](C1)N(Cc1ccccn1)C2=O,2.863%
3,CCC(C)(NCC(=O)NC(C)C)c1nccs1 (centres undefined),-10.98%
4,C=C(C)COc1ccccc1CN1CCCC(C(=O)NCCCO)C1 (centres undefined),100.8%
5,CC(C)COCC(NC(=O)CSc1nnc[nH]1)c1ccco1 (centres undefined),34.68%
6,O=C1N(c2ccc(Cl)cc2)Cc2nc(=O)[nH]n21,-10.7%
7,CS(=O)(=O)c1ncc(CN2CCCC(C(N)=O)C2)n1CC1CCCCC1 (centres undefined),6.801%
8,COCC1CN(C(=O)Cc2ccccn2)Cc2c1cnn2CC1CC1.O=C(O)C(F)(F)F.O=C(O)C(F)(F)F (centres undefined),-11.65%
9,Cc1nc(CN(C)C(=O)CN(C)C)nc2c1CCC(=O)N2CCC(C)C,66.01%
10,COCc1ccccc1C(=O)NS(=O)(=O)CCCC#N,-8.648%
11,CC(C)Oc1ccccc1-c1cc(CN)ccc1F,10.62%
12,CN(C)C(=O)COC[C@]12COC[C@H]1CN(C1CCCC1)C2.O=C(O)C(F)(F)F,91.16%
13,CS(=O)(=O)c1cc(Cl)cnc1C1CCN(C(=O)C2CCCO2)CC1 (centres undefined),120.4%
14,Cc1nc(COc2nc(C(C)C)no2)cs1,5.061%
15,O=C(CCc1cc2n(n1)CCCN(C(=O)c1cccnc1)C2)NC1CC1,-4.751%
16,CC(Sc1nnc(C2CC2)n1CC(N)=O)c1ccc(F)cc1F (centres undefined),-10.03%
17,O=C(O)c1ccccc1-c1ccc(CN2CC(O)C2)cc1,128.6%
18,CCN(CC1CCOC1)C(=O)c1ccccc1S(=O)(=O)CC (centres undefined),111.1%
19,Cc1ccc(F)c(S(=O)(=O)NCc2cccc(CS(C)(=O)=O)c2)c1,-5.265%
20,CCc1ccc(C(=O)N2CCC(c3nncn3CC)CC2)o1,130.6%
21,Cc1ccccc1N1CCCN(C(=O)c2cn(C)c3ccccc23)CC1,5.002%
22,CCCS(=O)(=O)CC(=O)NC(C)c1cccc(-n2cccn2)c1 (centres undefined),-8.263%
23,COCc1nccc(C2CCCN(Cc3ccccc3C#N)C2)n1 (centres undefined),-3.966%
24,CN(Cc1nnc(C2CC2)n1C)C1CCN(Cc2ccon2)C1 (centres undefined),-8.64%
25,CS(=O)(=O)N1CCc2ccc(=O)n(CC3CC3)c2CC1,-5%
26,Clc1ccc2cccnc2c1CN1CCCC(Cn2cncn2)C1 (centres undefined),-4.204%

row,Compound,Percent Effect
1,Cc1cccnc1C(=O)N1CCCCC1c1[nH]ncc1S(C)(=O)=O (centres undefined),-7.963%
2,CN(C)c1ccnc(N2CCC(NCCOc3ccccc3)CC2)n1,-8.661%
3,O=C(Nc1cc(-c2ccccn2)no1)C1CC1,-13.86%
4,CCO[C@@H]1CO[C@@]2(CCCN(C(=O)COc3ccccc3OC)C2)C1,-3.938%
5,CC(C)C(=O)N1CCC2(CC1)NC(=O)[C@H]1CN(C(=O)N(C)C)C[C@H]12,-23.47%
6,O=C(NCCc1cccnc1)c1nc2c(s1)CCCN2C(=O)C1CC1.O=C(O)C(F)(F)F,99.18%
7,N#Cc1cc(S(N)(=O)=O)ccc1NC1CCc2cc(Cl)ccc21 (centres undefined),-7.649%
8,COCCN1CCC2(CCCN(C(=O)c3cnoc3C)C2)C1=O (centres undefined),5.935%
9,Cc1ccc(N2CCCc3sc(C(=O)NCC4CCCO4)nc32)nn1 (centres undefined),101.4%
10,CN(C)Cc1cn2c(n1)CN(C1CCOC1)CC2 (centres undefined),93.96%
11,COc1ccc(C(CO)NC(=O)Nc2cccc(F)c2)cc1 (centres undefined),-21.51%
12,COCC(C)N(C)C(=O)NC1CCN(S(C)(=O)=O)CC1 (centres undefined),2.159%
13,COc1ccc(F)c(-c2cc(O)nc(N)n2)c1,-16.24%
14,O=C(NCC1CCOC1)Nc1ccc(OCC(F)(F)F)nc1 (centres undefined),-13.99%
15,Cc1nn(C)c(C)c1C1CCCN1CCCc1nc2ccccc2o1 (centres undefined),0.8066%
16,Cc1c[nH]c(CN2CCC3(CCCN(Cc4ccc(F)c(F)c4)C3)C2)n1 (centres undefined),-10.55%
17,CN(C(=O)COCc1ccccc1)C1CCN(CC2CCOC2)CC1 (centres undefined),-14.42%
18,O=C(c1ccn(-c2ccccc2Cl)n1)N1CCSCC1,-7.672%
19,O=C(Cc1cccc(F)c1)NCCNCc1cccnc1,96.05%
20,O=C(c1ccco1)N1C(CO)[C@]2(O)CC[C@H]1CC2 (some centres undefined),85.33%
21,Cc1nc(C)c(CC(=O)Nc2ncc(C)s2)c(=O)[nH]1,-6.358%
22,c1cc(-c2c[nH]nc2C2CCCCC2)nc(N2CCCCCC2)n1,78.4%
23,COc1ccc(CC(=O)N2CCc3nnc(N(C)C)cc3C2)cc1F,-3.012%
24,CCN1CCCC1CNCc1cc2cc(OC)c(OC)cc2[nH]c1=O (centres undefined),127.9%
25,COCCNC(=O)NCC(C)c1ccccc1OC (centres undefined),-10.13%
26,CNC(=O)[C@@]12CCCN(c3ncccn3)[C@@H]1CN(c1ncc(C)cn1)C2,-6.772%

row,Compound,Percent Effect
1,CC/C=C(/C)C(=O)NCc1ccnc(OC)c1,-6.401%
2,O=C(c1cnc(-c2ncccn2)s1)N1CCCC(n2cccn2)C1 (centres undefined),84.63%
3,c1coc(-c2nnc(CN3CCOC(Cn4cccn4)C3)o2)c1 (centres undefined),-1.801%
4,O=c1cc(CN(CCO)C2CC2)nc2ccc(Cl)cn12,-6.925%
5,Cc1cnn(CC(C)NCc2csc(-c3ccco3)n2)c1 (centres undefined),6.093%
6,CCOc1ccc(CN2CCNC(C(=O)NC3CC3)C2)cc1CO (centres undefined),-28.15%
7,O=C(c1nc(-c2ccc3cc[nH]c3c2)no1)N1CCCC1,5.655%
8,CCc1cc(C(=O)N2CCC(C3CCN(c4ncccn4)CC3)C2)on1 (centres undefined),-2.788%
9,Cc1ocnc1C(=O)N(C)[C@@H]1CCC[C@@H](N2CCCC2)[C@@H]1O,115.9%
10,COCc1noc(-c2ccc(N3CCCCC3CCCO)nc2)n1 (centres undefined),5.834%
11,CCN1CCC(CC(=O)NCC(O)c2ccc3ccccc3c2)CC1 (centres undefined),-0.749%
12,CCc1csc(C2CCCN(C(=O)c3c[nH]c(C)n3)C2)n1 (centres undefined),6.503%
13,Cc1cccc(C(C)(C)CNC(=O)CN(C)c2cnccn2)c1,2.301%
14,CCN1CCC2(CC1)CC(NC(=O)NC)c1cc(C)ccc12.O=C(O)C(F)(F)F (centres undefined),-18.25%
15,Cc1csc([C@H]2C[C@@H]3CCN(C(=O)c4ccnnc4)C[C@H]3O2)n1,-2.379%
16,CCc1nnc2n1CCN(CC(=O)Nc1cc(C(C)(C)C)nn1C)C2,-9.721%
17,CC(C)NC(=O)CNC(=O)C12CCC(=O)N1c1cc(Cl)ccc1S2 (centres undefined),-9.931%
18,O=C(c1cnc(C2CC2)nc1)N1CCC(N2CCC(O)CC2)CC1,-12.63%
19,CS(=O)(=O)NCCC(=O)N1CCN(S(=O)(=O)c2ccc(Br)cc2)CC1,3.27%
20,Cc1cc(CN(C)CCC(O)c2ccccc2)nn1C (centres undefined),-3.114%
21,COCCN1CCC(c2nc3ccccc3[nH]2)CC1,5.31%
22,CCC(O)c1nc2c([nH]1)CC(C)(C)CNC2=O (centres undefined),130.2%
23,Cc1nc(CN2CCCn3cnc(COC(C)C)c3C2)cs1.O=C(O)C(F)(F)F,6.346%
24,Cc1ccc(NC(=O)CNC(C)CN2CCCCC2)c(F)c1 (centres undefined),7.732%
25,COc1cccc(CC(=O)N2CC[C@@H]3CN(C)S(=O)(=O)[C@@H]3CC2)c1,102.6%
26,O=S(=O)(CCCN1CCCCC1Cn1cncn1)c1ccccc1 (centres undefined),108.5%
